An excerpt weighted towards active compounds, which were near 3% of everything screened.
Peg3 promoter: Peg3 promoter activity inhibition. inhibition, % at 20 µM. HeLa PEG-Prom luciferase reporter, luminescence, overnight. 1.7% of 360,000 active;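 active = inhibition of at least 50% at 20 µM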
ABHD5 PLIN5 PPI: ABHD5-PLIN5 protein interaction inhibition; Q00G26+Q8WTS1; Split G. princeps luciferase complementation, luminescence, 4 h; inhibition, % at 4 µM; 0.78% of 360,000 active; AID 602281;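 active = inhibition above the mean inhibition across every tested compound plus 3 SD, cut at about 22% in these data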;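 also: 0% = DMSO only wells and the 100% control is not disclosed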
HIF-2a inh: HIF-2a inhibition | 786-0 RCC cells HIF-2a reporter, luciferase luminescence, overnight | inhibition, % at 18.8 µM | 0.72% of 360,000 active | AID 624352;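 active = inhibition of the luminescence signal of 40% or more relative to plate controls, in a single-dose primary screen at 18.75 µM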
KKLEB tox: reduces viability of KKLEB cystic fibrosis airway cells; 0.36% of 360,000 active; activity change (cytotoxicity), % at 5 µM; AID 602141; KKLEB CF airway cells viability, ATPlite luminescence, overnight; active compounds read low; cells stimulated with P. aeruginosa culture filtrate;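 active = corrected activity change at or below -50% at 5 µM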
TRPM1 prom inh: inhibitors of MITF-driven TRPM1 promoter in melanoma cells; SK-MEL-5 TRPM1 promoter luciferase, 24 h; inhibition, % at 12.5 µM; 0.83% of 330,000 active; AID 488899;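 active = mean inhibition across replicates of 60% or more, whatever share of single replicates reaches that level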
CF NFkB block: cystic fibrosis NF-kB activation inhibition; 0.86% of 360,000 active; inhibition, % at 5 µM; KKLEB NF-kB-GFP reporter, PAF-induced, GFP fluorescence overnight;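 active = at least 50% inhibition at 5 µM, scaled per plate between neutral and stimulator controls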;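 also: PAF is a Pseudomonas aeruginosa culture filtrate used as stimulus; plate controls were PAF-stimulated DMSO wells for no effect and unstimulated DMSO wells for full effect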
Mdm2 MdmX conf: confirmation of inhibitors of human Mdm2/MdmX interaction, set 2; SaOS-2 split-luciferase Mdm2/MdmX complementation, luminescence; AID 504601; shares compounds with HIF-2a inh; inhibition, % at 8 µM; 99% of 740 active;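 active = mean inhibition of the luminescence signal across two replicates at or above 26 percent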
Target sequence (O15151 whole entry, looked up): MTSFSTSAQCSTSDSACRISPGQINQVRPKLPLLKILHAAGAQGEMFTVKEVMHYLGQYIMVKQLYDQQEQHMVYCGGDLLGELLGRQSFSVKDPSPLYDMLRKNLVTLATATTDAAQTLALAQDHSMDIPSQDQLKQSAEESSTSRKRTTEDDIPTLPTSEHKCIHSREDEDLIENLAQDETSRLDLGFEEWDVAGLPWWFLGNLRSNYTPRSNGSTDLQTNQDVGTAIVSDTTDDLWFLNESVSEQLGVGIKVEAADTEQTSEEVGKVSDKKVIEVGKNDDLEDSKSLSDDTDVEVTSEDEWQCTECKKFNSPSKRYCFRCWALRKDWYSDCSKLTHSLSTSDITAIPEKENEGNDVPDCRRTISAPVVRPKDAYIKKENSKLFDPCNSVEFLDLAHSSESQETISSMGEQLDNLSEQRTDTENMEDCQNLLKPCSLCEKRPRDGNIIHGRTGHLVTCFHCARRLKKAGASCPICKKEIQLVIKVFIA
Target sequence (Q00987 whole entry, looked up): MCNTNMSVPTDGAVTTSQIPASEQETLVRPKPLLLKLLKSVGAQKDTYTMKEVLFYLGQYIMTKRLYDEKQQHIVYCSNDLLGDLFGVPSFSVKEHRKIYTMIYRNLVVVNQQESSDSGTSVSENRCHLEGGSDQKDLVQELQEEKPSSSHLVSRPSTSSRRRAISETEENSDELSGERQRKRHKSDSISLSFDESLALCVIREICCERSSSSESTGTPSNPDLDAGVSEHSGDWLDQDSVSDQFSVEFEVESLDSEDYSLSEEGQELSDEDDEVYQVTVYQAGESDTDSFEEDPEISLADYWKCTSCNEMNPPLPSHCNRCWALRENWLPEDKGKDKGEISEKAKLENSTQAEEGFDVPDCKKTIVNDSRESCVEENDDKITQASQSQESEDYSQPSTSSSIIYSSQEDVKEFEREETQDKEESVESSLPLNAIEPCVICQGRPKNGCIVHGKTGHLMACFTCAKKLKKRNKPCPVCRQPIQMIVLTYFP
HIF-2a conf: confirmation of HIF-2a inhibitors. shares compounds with HIF-2a inh. 786-0 RCC cells, HIF-2a luciferase reporter luminescence, overnight. inhibition, % at 18.8 µM. 56% of 1,800 active. AID 651580;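 active = mean inhibition across four replicates of at least 40 percent at the single tested concentration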
HIF-1a counter: counter-screen for HIF-2a inhibitors: HIF-1a inhibition in MiaPaCa-2 cells | shares compounds with HIF-2a inh | MiaPaCa-2 HIF-1a luciferase reporter, desferoxamine, overnight | inhibition, % at 18.8 µM | 72% of 1,800 active | AID 651589;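 active = mean inhibition of the reporter signal across four replicates at the single tested dose of 50% or more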
Numbers without * were called inactive; . = no result shown.

SMILES | Peg3 promoter | ABHD5 PLIN5 PPI | HIF-2a inh | KKLEB tox | TRPM1 prom inh | CF NFkB block | HIF-2a conf | HIF-1a counter | others
CCOc1ccc(OCCOCCNCCOC)cc1 | 7.7 | -6.1 | 6.5 | 7.7 | -12.5 | -19.6 | . | .
COc1ccc(C2NC(=O)NC(C)=C2C(=O)OC2CCCC(C)C2)cc1 (stereo not given) | 51.6* | -7.7 | 40.8* | -11.2 | 3.6 | 3.0 | 10.5 | 44.1
COc1ccc(-c2cc(COc3ccccc3)on2)cc1 | -318.0 | -0.7 | -332.3 | 7.8 | -76.6 | -22.6 | . | .
O=C(NC1CCCCCC1)c1ccc([N+](=O)[O-])s1 | -80.2 | 0.8 | 60.0* | -3.6 | 70.8* | 16.3 | 74.1* | 77.2*
Cc1ccc(NC(=O)c2sc3nc(C)nc(N4CCN(c5ccccn5)CC4)c3c2C)c(C)c1 | 16.4 | -4.1 | 14.9 | -12.2 | -11.7 | 28.4 | . | .
CCOC(=O)c1cc2c(OC)c(OC)ccc2c2[nH]cc(C#N)c(=O)c12 | 18.9 | -3.5 | 5.7 | 3.2 | . | 4.1 | . | .
O=C(c1ccc(CSc2nc3ccncc3[nH]2)cc1)N1CCCCCC1 | -22.5 | 1.9 | -100.7 | -39.6 | -49.7 | -0.1 | . | .
O=C(CN(c1cccc(C(F)(F)F)c1)S(=O)(=O)c1ccc(Cl)c([N+](=O)[O-])c1)NCc1ccccc1Cl | 100.8* | 5.7 | 70.1* | -2.2 | 54.6 | -10.3 | 21.6 | 104.3*
COc1ccc(C(=O)Nc2nc3ccccc3[nH]2)cc1 | 41.4 | 8.0 | 48.7* | -28.8 | 44.0 | 10.8 | 63.8* | 67.8*
COC(=O)[C@]12CCCCC=C1N(Cc1ccc(Cl)cc1Cl)C(=O)[C@H](CC(=O)NCC1CCCCC1)C2 | . | -13.3 | 1.3 | . | . | . | . | .
CCc1ccc(-c2nc(CSCC(=O)NCCCN3CCCC3=O)c(C)o2)cc1 | 13.5 | 1.9 | 44.9* | -11.1 | 7.3 | 0.2 | -4.8 | 16.3
COc1ccc(S(=O)(=O)N2CCOCC2)cc1NC(=O)C1CC1 | 12.5 | 1.3 | 7.8 | 10.0 | 2.6 | -6.8 | . | .
O=C1c2ccccc2C(=O)c2c1ccc(O)c2O | -23.1 | 5.5 | -15.2 | -19.5 | -1.2 | -8.1 | . | .
Clc1nc(-c2ccccc2)c2ccccc2n1 | 11.3 | -4.7 | 9.1 | 6.6 | 3.5 | 11.1 | . | .
O=C1/C(=C/c2ccccc2)SC(=S)N1C1CCS(=O)(=O)C1 (stereo not given) | 1.0 | -1.1 | 3.2 | 8.2 | 11.3 | 8.8 | . | .
Cc1ccc(-c2cc(=O)c3cc(F)ccc3[nH]2)cc1 | -84.5 | -3.5 | -139.8 | 6.3 | -17.5 | -14.8 | . | .
CC(C)C[C@H](NC(=O)N1CCCCCC1)C(=O)O | -0.2 | -1.7 | 9.6 | 7.4 | -6.7 | 1.1 | . | .
CCNC(=O)C1(C)CCN(C(=O)c2c(-c3ccccc3)noc2C)C1 (stereo not given) | -2.5 | -5.0 | 5.6 | 3.1 | . | 5.0 | . | .
O=C(Nc1cccc(Cl)c1)Nc1nnc(-c2ccncc2)s1 | 29.5 | 5.9 | -14.2 | -57.7* | -2.6 | 72.8* | . | . | Mdm2 MdmX conf=102.0*
O=C(NCCCN1CCOCC1)c1cc(-c2ccc(Br)cc2)on1 | -16.4 | 9.6 | 57.5* | -6.1 | -7.8 | -9.2 | 19.3 | 61.7*
O=C(CCl)N(c1ccccc1)C1CCCCC1 | 110.0* | 8.8 | 60.7* | -91.6* | 95.2* | 92.1* | 91.8* | 105.5* | Mdm2 MdmX conf=103.5*
O=C(Nc1ccc2c(c1)OCO2)c1ccccn1 | -233.8 | -1.1 | -170.6 | 1.7 | -47.1 | 10.9 | . | .
CC(O)(c1ccc(F)c(F)c1)c1nc(-c2ccccc2)cs1 (stereo not given) | 10.1 | -2.7 | 4.8 | 21.2 | . | -20.4 | . | .
COc1ccc(OC)c2sc(NC(=O)CCS(=O)(=O)c3ccccc3)nc12 | 43.9 | 7.3 | 90.1* | -55.4* | . | 49.8 | -31.0 | 56.5*
CCN(CC)CC(=O)c1ccc(-c2ccccc2)cc1 | -7.0 | 11.8 | 45.8* | 12.3 | -2.8 | -7.1 | 7.4 | 27.7
SMILES | Peg3 promoter | ABHD5 PLIN5 PPI | HIF-2a inh | KKLEB tox | TRPM1 prom inh | CF NFkB block | HIF-2a conf | HIF-1a counter | others
COc1ccc2nc(-c3ccc(N)cc3)[nH]c2c1 | -116.8 | 0.1 | 69.6* | 6.5 | 32.2 | -22.2 | 79.9* | 17.0
O=C1NC(Cc2ccccc2)C(=O)N1Cc1cc([N+](=O)[O-])cc2c1OCOC2 (stereo not given) | 20.6 | -1.6 | 14.8 | -6.2 | -4.3 | 0.9 | . | .
O=C(Nc1ccnn1C1CCN(Cc2ccc(C#CCCO)cc2)CC1)c1cccc(F)c1 | 13.9 | 5.1 | 3.0 | 3.6 | 12.2 | -12.5 | . | .
O=C(CCCN1C(=O)/C(=C\c2cccc(Br)c2)SC1=S)Nc1ccc(C(=O)O)cc1 | -12.3 | -4.6 | 3.1 | 8.6 | . | 27.8 | . | .
Cn1nnnc1Sc1ncnc2scc(-c3ccccc3Br)c12 | 79.0* | 12.9 | 48.8* | -19.0 | 58.3 | 49.9 | 24.8 | 75.4*
C=CCN=C(NC#N)SC | 14.6 | 2.0 | 13.3 | -0.6 | 2.5 | 9.6 | . | .
O=[N+]([O-])c1cc(-c2ncccn2)c([N+](=O)[O-])s1 | 104.5* | 20.3 | 91.2* | 9.7 | . | 15.6 | 40.1* | 51.8*
COC(=O)C(=Cc1ccc(OCc2ccc([N+](=O)[O-])cc2)c(OC)c1)C(=O)OC | -52.0 | 17.4 | 81.5* | -19.9 | 29.7 | 42.2 | 82.5* | 101.1*
COc1cc(/C=C2\CC(C(C)(C)C)C/C(=C\c3cc(OC)c(OC)c(OC)c3)C2=O)cc(OC)c1OC (stereo not given) | 104.3* | 12.2 | 93.7* | -7.9 | 84.2* | -9.5 | . | . | Mdm2 MdmX conf=101.7*
Cc1cc(C)c(C(=O)c2cccs2)c(C)c1 | -16.9 | -6.8 | 10.7 | 12.5 | 7.2 | -42.1 | . | .
CCCCn1c(N)c(N(CC(C)C)C(=O)CCNC(=O)c2ccc(Cl)cc2)c(=O)[nH]c1=O | 8.2 | 2.5 | 8.7 | 1.0 | 3.6 | 5.5 | . | .
COC(=O)c1cc(=O)n(Cc2ccco2)c(=Nc2ccc(F)c(Cl)c2)s1 | 102.2* | 14.1 | 67.4* | 0.6 | -1.4 | 3.7 | 62.3* | 105.3*
COc1cc2sc(-c3ccccc3OC)c(-c3ccc(OCCN4CCOCC4)cc3)c2cc1OC | 29.8 | 11.6 | 6.8 | 7.4 | -3.6 | 8.7 | . | .

High-throughput results as filed in PubChem.
